Measured values taken from the supplement of paper PMC6555819.

Key:
Experiment in all cases: PBM binding z-score (relative to random genomic background probes); higher = stronger binding; sequences stand for … in GC…GCGATTGACAGCGTAGAATGAAGG
[1] = test system: PPARg:RXRa DBDmut IVT, anti-RXR (DBD mutation: RXRa K156A/R161A, NR concentration 270 nM, RXRa partner concentration 90 nM)
In short: (§1)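 Ligand-free nuclear receptor dimers were applied to custom Agilent 4×180K protein-binding microarrays whose double-stranded probes carried direct-repeat seeds, single-nucleotide variants, half-site ablations and random human genomic background sequences in 34-nt variable regions. Incubation lasted 1 h. Binding z-scores were computed against the random background probes from regression-normalized fluorescence.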

[2] = test system: PPARg:RXRa IVT, anti-PPARg (NR concentration 270 nM, RXRa partner concentration 90 nM)
In short: as §1

[3] = test system: PPARg DBDmut:RXRa IVT, anti-PPARg (DBD mutation: PPARg1 K132A/R137A, NR concentration 270 nM, RXRa partner concentration 90 nM)
In short: as §1

[4] = test system: PPARg DBDmut IVT, anti-PPARg (DBD mutation: PPARg1 K132A/R137A, NR concentration 270 nM)
In short: as §1

[5] = test system: PPARg homodimer (NR concentration 180 nM)
In short: as §1

[6] = test system: PXR:RXRa (NR concentration 270 nM, RXRa partner concentration 90 nM)
In short: as §1

[7] = test system: PXR homodimer (NR concentration 270 nM)
In short: as §1

[8] = test system: RARa:RXR (NR concentration 270 nM, RXRa partner concentration 90 nM)
In short: as §1

[9] = test system: RARa homodimer (NR concentration 270 nM)
In short: as §1

[10] = test system: RARb:RXRa (NR concentration 270 nM, RXRa partner concentration 90 nM)
In short: as §1

| Sequence | PBM binding z-score [1] | PBM binding z-score [2] | PBM binding z-score [3] | PBM binding z-score [4] | PBM binding z-score [5] | PBM binding z-score [6] | PBM binding z-score [7] | PBM binding z-score [8] | PBM binding z-score [9] | PBM binding z-score [10] |
| --- | --- | --- | --- | --- | --- | --- | --- | --- | --- | --- |
| CCGACTGGGGCAAAGGATACCATACTCAGTACGA | 3.85 | 3.35 | -0.00815 | -0.219 | 0.339 | -0.407 | -0.363 | -0.246 | -0.215 | 0.425 |
| ATCGAAAGGTCGAGGCGAGTATAGAGAAAGGGAA | 0.108 | 1.14 | 0.481 | 0.208 | 0.98 | 2.11 | 0.0659 | 2.71 | 0.203 | 3.86 |
| CCCACTGGGCCAAAAAGGTCATTGATGCCGATAA | 2.99 | 4.17 | -1.05 | -0.939 | 3.72 | 4.91 | 4.6 | 5.4 | 1.88 | 4.02 |
| TCATATAGGTAAAAGGTGAAAGTCGGTGTGGTAA | 5.72 | 5.59 | 2.1 | 0.745 | 2.06 | 2.17 | 0.508 | 3.73 | 2.49 | 2.22 |
| TCATATAGGTAAAAGGTGACAGTCGGTGTGGTAA | 5.71 | 5.54 | 2.29 | 1.71 | 1.76 | 1.36 | 1.05 | 2.14 | 1.41 | 1.7 |
| TCTGCTAGGTAAGTTGGTCAGCTAACGAGCTGCC | 0.619 | 0.862 | -0.126 | -0.493 | -1.41 | -0.474 | -1.39 | -0.538 | -1.81 | -0.235 |
| TCTGCTAGGTCAACGGTGGTCAGCTAATCTGCTA | 4.54 | 4.36 | -0.104 | -0.365 | 1.38 | 1.99 | -0.742 | 2.38 | -0.57 | 4.05 |
| CGAATGAGGGCATGAGTTGATAGCAAATGCCGAT | 4 | 3.15 | 0.455 | -0.417 | 0.0655 | 0.525 | 0.166 | 0.61 | -0.437 | 1.8 |
| CATACAGGGTCAGCTAGCCCAGAGTAGGGACGGC | 0.792 | 2.19 | 0.206 | -0.0933 | 1.48 | 2.1 | -0.17 | 3.11 | 0.642 | 4.01 |
| ATCTCTAGGAAAAGATAGTTCAGTGAATGCAAAT | -0.409 | -0.0598 | 0.523 | 0.248 | -0.459 | 0.432 | 0.918 | -0.0188 | 1.07 | 0.49 |
| TTACCAAGGGGAAGGTCGTTGATCCCTCTGTAGA | -0.147 | 0.449 | -0.647 | -0.525 | -0.13 | 0.711 | -0.0192 | 0.899 | -0.541 | 0.811 |
| CCAACTAGGTCACAGAGGTCAAAGTCCGTGCGTA | 8.13 | 8.5 | 1.22 | 2.03 | 5.09 | 6.64 | 11.9 | 7.08 | 2.03 | 5.31 |
| CCTAGCACGCCAGGGTCACTCAAGCATTTCGCTT | -0.508 | 0.0216 | -0.715 | -1.26 | 0.342 | 2.48 | -0.243 | 2.55 | -0.31 | 2.44 |
| TCATATAGGAAATACAGGTGAAAGTCGGCATCTA | 3.01 | 1.27 | 1.58 | 0.426 | 1.31 | 0.596 | 0.578 | 0.964 | 1.97 | 0.372 |
| CGAACTAGGTCAGAACAGGACAGTGGAGGATGAT | 7.32 | 7.18 | 1.32 | 0.317 | 0.748 | 0.65 | -0.155 | 0.722 | 0.321 | 2.99 |
| CCTAGTTGGTCGAGGTCACACACGCTATAGGTAC | 1.44 | 3.16 | 1.31 | -0.295 | 3.81 | 5.08 | 3.73 | 5.08 | 1.8 | 3.63 |
| CCTAGTGGGCCAAAAAGGTCATTGATGCCGATAA | 3.84 | 4.01 | -0.411 | -0.658 | 3.24 | 4.65 | 3.02 | 4.62 | 1.5 | 3.94 |
| CCTACCGGGCCAAGGTCATTGATCAGTCAAAGCA | 0.244 | 1.19 | -0.794 | -1.36 | 1.88 | 3.79 | 1.52 | 4 | 0.296 | 3.42 |
| CCTTAAGGGTCACTGACAGGTTATAGCATTTGGA | 3.94 | 4.19 | 0.865 | 0.0136 | 3.85 | 4.69 | 0.0863 | 5.85 | 1.33 | 5.18 |

| Sequence | PBM binding z-score [1] | PBM binding z-score [2] | PBM binding z-score [3] | PBM binding z-score [4] | PBM binding z-score [5] | PBM binding z-score [6] | PBM binding z-score [7] | PBM binding z-score [8] | PBM binding z-score [9] | PBM binding z-score [10] |
| --- | --- | --- | --- | --- | --- | --- | --- | --- | --- | --- |
| ATCGAAATGTCGAGGTGAGTATAGAGAAAGGGAA | -0.755 | 0.414 | 0.309 | 0.489 | -0.704 | -0.204 | -0.513 | 0.129 | -0.696 | 0.538 |
| CTAGACAGGTGAGAAGGTAACTCAGCCTCGATTA | 0.878 | 0.891 | 0.184 | -0.714 | 0.258 | -0.111 | 0.0997 | -0.121 | -0.138 | 0.44 |
| GCTGCTAGGTCAACGGATGGTCAGCTAAAGCTCG | 4.91 | 3.99 | 0.0458 | -0.872 | 1.84 | 1.21 | -0.834 | 2.51 | -0.435 | 4.19 |
| GCTAGCAGGCCATTTGAGTCACTCAATGACGGGC | 0.829 | -0.00694 | -0.509 | -2.18 | -0.951 | -0.369 | -0.961 | -0.381 | -1.15 | 0.073 |
| GCATATAGGTGATACAAGGTGAAAGTCCGATTGT | 5.22 | 4.28 | 0.633 | 0.787 | 0.568 | 0.71 | -0.00117 | 1.11 | 0.474 | 0.893 |
| CAGCCTAGGTCTGGGCCAGTATAGGAGGAACGTT | -0.647 | -0.716 | -1.17 | -1.97 | -0.842 | -0.944 | -0.644 | -0.724 | -0.886 | -0.54 |
| ATATGTAGGTTACATCCGGGACATTCAGGCTATG | 7.57 | 7.46 | 4.54 | 2.06 | 1.33 | 0.599 | 0.5 | 0.964 | 0.969 | 1.08 |
| CCGAGTAGTTTATGGGGCATTCAGGCAACGGTGA | 1.6 | 1.4 | -0.427 | -0.259 | 0.266 | -0.181 | -0.00127 | -0.101 | -0.193 | 0.282 |
| CAAACTAGGTCACAGAGGTCACAGTCCGTGCGTA | 8.75 | 9.01 | 2.8 | 2.69 | 5.83 | 6.57 | 9.23 | 7.15 | 2.78 | 5.35 |
| AGAATGAGGTTAAGATCAGGGACACAGAATACAT | 3.45 | 3.13 | 1.64 | 0.953 | 1.01 | 1.54 | 0.664 | 2.14 | 1.57 | 2.23 |
| TCTCGGAGGACACGAAAGGTCGGAGCTCGACATC | 1.24 | 0.486 | -0.405 | -0.523 | 0.582 | 1.38 | -0.652 | 1.61 | -0.809 | 2.56 |
| TAGCCTAGGTCATTGGGCCACTATAGTACGCATC | 3.5 | 4.5 | 0.0417 | -0.0772 | 0.995 | 1.63 | -0.211 | 2.14 | -0.101 | 3.49 |
| TCATATAGGTAAACAGGTGCAAGTCCGTAAGTTA | 4.3 | 2.74 | 0.88 | 1.48 | 1.13 | 1.33 | 0.685 | 1.34 | 1.57 | 0.765 |
| CCTGCTAGGTCAATGGTGAGCTAAAGCAGCTCGC | 4.2 | 3.22 | -0.736 | -0.744 | 0.822 | 0.37 | -0.961 | 1.09 | -0.333 | 3.51 |
| CTTCGGAGGACAGAAGGTCAGAGCTGTCCGCTTT | 0.227 | 0.203 | -0.826 | -2.02 | 1.51 | 1.56 | -0.691 | 2.18 | -0.152 | 3.17 |
| ATCTCTAGGTAAGACTCAGATCAGTGAAGAACGC | 1.51 | 1.26 | -0.0293 | 0.583 | 0.669 | -0.381 | 0.314 | -0.0698 | 1.46 | -0.146 |
| CGTCAAAGTTCAACTAGGGTAACGTAAAGCACGC | 1.68 | 3.83 | 0.643 | 0.081 | 3.72 | 5.46 | 6.56 | 4.56 | 1.44 | 5.37 |
| GCTAGCAGGCCATTTGGTTCACTCAATGACGGGC | 1.03 | -0.11 | -0.667 | -0.975 | -0.906 | -0.151 | 0.221 | -0.572 | -0.886 | 0.187 |
| ATCGAAAGGTCGAGGTGTGTATAGAGAAAGGGAA | 0.539 | 1.92 | 1.19 | 0.613 | 1.6 | 2.17 | 0.958 | 3.25 | 1.16 | 4.03 |
